Consider 13 compounds from PubChem BioAssay (NCI).

Assay in all cases: NCI-60 one-dose screen, 48 h (100 = growth as untreated, 0 = no growth, -100 = all killed)
Holding throughout (conditions): 10 µM unless noted

Experiment [1] concerns NCI-H23 lung.
Experiment [2] relates to NCI-H226 lung.
The test system of experiment [3] is NCI-H322M lung.
For experiment [4], the system named is HOP-62 NSCLC.
In experiment [5] the test system is NCI-H460 lung.
Experiment [6] concerns HOP-92 NSCLC.
Experiment [7] has as its system NCI-H522 lung.
The test system of experiment [8] is A549/ATCC NSCLC.
For experiment [9], the system named is 786-0 renal.
The test system of experiment [10] is COLO 205 colon.

SMILES strings stand for the structures. Compounds without any hit were thinned out: in the full panel of roughly 83,000, 20% have a hit.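 In brief: 96-well plates, 48 h treatment, single concentration, percent growth endpoint.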 A number with no mark means an inactive call. The source made the active and inactive calls. The calls were made as follows: active = growth percent below 10; inactive = the rest.

For `COc1ccc(-c2cc(C(=O)N=Nc3c(O)[nH]c4ccc(Cl)cc34)c3ccccc3n2)cc1OC`, the growth in experiment [1] was 92.2%; in experiment [2] it was 89.5%; in experiment [3], 102%; in [4] it was 123%; in experiment [5], 111%; in experiment [6], 121%. Moreover, the growth is 106% in [7], 111% in experiment [8], 106% in [9] and 125% in experiment [10].

In the case of `CN1CCN(C(=O)Oc2cc3c(c4ccccc24)[C@H](CCl)CN3C(=O)c2cc3cc(OCCCN4CCC4)ccc3[nH]2)[C@@H]2CSSC[C@H]21`, the growth is -72% (active) in experiment [1]; -22.4% (active) in experiment [2]; 2.48% (active) in experiment [3]; -40.4% (active) in [4]; -35.7% (active) in experiment [5]; -10% (active) in [6]. The growth was -51.7% (active) in [7], -2.8% (active) in [8], -89.1% (active) in experiment [9] and -65.5% (active) in experiment [10].

Regarding `CN(C)C(=O)c1cc(-c2ccc3ncnc(N4CCc5cc(F)c(Cl)cc54)c3c2)cnc1N`, the growth in experiment [1] was -18.1% (active); in experiment [2], -25.4% (active); in [3], -64.2% (active); in [4], -32.6% (active); in [5], 3.44% (active); in experiment [6], -45.7% (active). Besides, the growth in [7] was -13.4% (active); in experiment [8], -66.9% (active); in experiment [9] it was -82.2% (active); in experiment [10] it was -76.5% (active).

On to `CS(=O)(=O)Nc1cncc(-c2ccc3ncnc(NCc4ccccc4)c3c2)c1`, for which the growth in [1] was 21.8%; in experiment [2] it was 38.5%; in [3], 47.2%; in [4], 46.5%; in experiment [5], 83.3%; in [6] it was -12.3% (active). In addition, the growth in experiment [7] was 39.4%; in experiment [8], 90.1%; in experiment [9] it was 55%; in [10] it was 41.9%.

As to `N/C(=N\c1nc2ccccc2s1)NC(=O)Nc1ccccc1[N+](=O)[O-]`, the growth in experiment [1] was 14.3%; in [2], 29.1%; in experiment [3], 39.9%; in [4] it was 30.1%; in [5] it was 11.1%; in experiment [6], -5.71% (active). Further, the growth in experiment [7] is -50.1% (active); in experiment [8] it was 16.8%; in experiment [9], 11%; in experiment [10], -72% (active).

Regarding `C/C(=N/O)c1ccc(NC(=O)CSc2nnc(-c3ccc4nc(-c5ccc(Cl)cc5)[nH]c4c3)o2)cc1`, the growth is -18.9% (active) in [1]; 110% in experiment [2]; 55.8% in [3]; 20.2% in [4]; 12.2% in experiment [5]; 88.7% in experiment [6]. In addition, the growth in [7] is -16.3% (active); in [8] it was 31.8%; in experiment [9], -59.9% (active); in experiment [10], 122%.

Consider `Cc1ccc(Cl)cc1NC(=O)Nc1nc2ccc([N+](=O)[O-])cc2s1`, for which the growth in [1] is -28.6% (active); in experiment [2], -9.03% (active); in [3], -6.17% (active); in experiment [4], -68.1% (active); in experiment [5] it was -41.5% (active); in [6], -28.6% (active). Moreover, the growth is -36.8% (active) in experiment [7], -25.8% (active) in experiment [8], -27.9% (active) in experiment [9] and -87.9% (active) in [10].

For the compound `CCN1C(=O)N(CC)C2NNC(Sc3c(C(=O)O)c4ccccc4n(CC(C)C)c3=O)=NC21` (stereo not given), the growth is 10.7% in [1]; 51.2% in experiment [2]; 56.2% in experiment [3]; 34.1% in [4]; -1.23% (active) in [5]; 80.8% in experiment [6]. In addition, the growth in experiment [7] was -32.3% (active); in experiment [8], 20.9%; in experiment [9], 26.9%; in experiment [10], -21.4% (active).

Turning to `CCN1C(=O)N(CC)C2NNC(Sc3c(C(=O)O)c4ccccc4n(CCC(C)C)c3=O)=NC21` (stereo not given), the growth is 10.7% in experiment [1]; 30.4% in experiment [2]; 52.9% in experiment [3]; 27.3% in experiment [4]; -7.83% (active) in [5]; 49.4% in [6]. For the same compound, the growth in [7] was -21.7% (active); in experiment [8], 12.4%; in experiment [9], 16%; in experiment [10], -20.8% (active).

On to `CN1CCN(c2ccc3c4c(cccc24)C(=O)N(c2cccc(-c4nn(-c5ccccc5)cc4-c4nc5ccccc5s4)c2)C3=O)CC1`, for which the growth in [1] is 97.9%; in experiment [2], 95.9%; in experiment [3] it was 111%; in [4] it was 114%; in experiment [5], 18.5%; in experiment [6], 71.7%. For the same compound, the growth in experiment [7] was 110%; in [8] it was 97.9%; in [9], 46.5%; in [10] it was 91.1%.

As for `CCCn1c(NC(=O)c2cccc(C(N)=O)c2)nc2ccc(CN3CCCCC3)cc21`, the growth in [1] is 89.8%; in experiment [2], 102%; in experiment [3], 82%; in experiment [4] it was 105%; in experiment [5] it was 81.9%; in [6], 84.4%. Also, the growth in experiment [7] was 94.1%; in [8], 99.8%; in [9] it was 12%; in [10], 97.4%.

With `CCCCCCCCCc1ccc(C(=O)Nc2cc(C)ccc2C(=O)OC)cc1`, the growth in experiment [1] is 102%; in [2], 98.9%; in [3] it was 112%; in experiment [4], 107%; in experiment [5], 115%; in experiment [6], 61.6%. The growth in experiment [7] is 101%; in experiment [8], 114%; in [9] it was 101%; in experiment [10], 131%.

For `CCOC(=O)/C(F)=C/C1CC1C(c1ccccc1)c1ccccc1` (stereo not given), the growth is 73.8% in [1]; 91.8% in experiment [2]; 80.6% in experiment [3]; 125% in [4]; 38.7% in [5]; 84.1% in experiment [6]. The growth in experiment [7] was 94.8%; in experiment [8] it was 91.7%; in experiment [9], 93%; in experiment [10], 117%.
